This passage reports growth results from PubChem BioAssay (NCI).

About 83,000 compounds went through this panel and 20% of them were active in at least one assay; those are over-represented in the sample as a whole.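 Testing used 96-well plates and a 48-hour single-concentration exposure. Example: -40 means 40% of the starting cells died.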 Unmarked numbers belong to inactive results. Active and inactive are the calls of the source. Rule for the calls: active = growth percent below 10; inactive = the rest.

Test systems include T-47D breast; BT-549 breast; MDA-MB-435 melanoma; SW-620 colon; MCF7 breast; HCT-116 colon; HCC-2998 colon; KM12 colon.
Assay in all cases: NCI-60 one-dose screen, 48 h (100 = growth as untreated, 0 = no growth, -100 = all killed)
Holding throughout (settings): 10 µM unless noted

Take `Nc1[nH]c(=S)nc2oc(-c3ccccc3)c(-c3ccccc3)c12`: the growth is 96.8% in the experiment with T-47D breast; 106% in the experiment with BT-549 breast; 104% in the experiment with MDA-MB-435 melanoma; 106% in the experiment on SW-620 colon; 96.6% with MCF7 breast; 101% in the experiment on HCT-116 colon. Moreover, the growth was 110% in the experiment on HCC-2998 colon and 98.9% in the experiment on KM12 colon.

On to `CC(=O)OC(c1ccccc1)C1CCOC1=O` (stereo unspecified), for which the growth in the experiment on T-47D breast is 106%; in the experiment with BT-549 breast, 120%; in the experiment with MDA-MB-435 melanoma it was 96.3%; in the experiment on SW-620 colon it was 102%; in the experiment on MCF7 breast it was 102%; with HCT-116 colon, 101%. For the same molecule, the growth with HCC-2998 colon was 97.2%.

As for `O=C(NC1CC(F)C1)c1cc2cccnc2n1-c1ccc(Cl)c(Cl)c1` (stereo unspecified), the growth is 82.6% with T-47D breast; 101% with BT-549 breast; 119% in the experiment on MDA-MB-435 melanoma; 98.4% in the experiment on SW-620 colon; 98.3% in the experiment on MCF7 breast; 94.7% in the experiment with HCT-116 colon. In the experiment on HCC-2998 colon, the growth is 104%.

On to `CCn1c(-c2cc3c([nH]c4ccccc43)c(-c3cccc(O)c3)n2)n[nH]c1=S`, for which the growth is 11.7% with T-47D breast; 26.7% in the experiment with BT-549 breast; -24.2% (active) with MDA-MB-435 melanoma; 62.8% in the experiment with SW-620 colon; 32.6% in the experiment with MCF7 breast; 48.2% in the experiment on HCT-116 colon. Moreover, the growth in the experiment on HCC-2998 colon is 68.3%.

For the molecule `O=C(C1=Cc2cc3ccccc3n2Cc2cnnn21)c1ccc(O)cc1`, the growth is 44.9% with T-47D breast; 54.8% in the experiment with BT-549 breast; -7.67% (active) in the experiment on MDA-MB-435 melanoma; 28.7% with SW-620 colon; 34.3% with MCF7 breast; 46.4% in the experiment with HCT-116 colon. Further, the growth in the experiment with HCC-2998 colon was 83.8%.

For the molecule `C#CC#CC#CC#CC#CC#CC#CC#CC[C@@H]1OC[C@@H](COC(=O)O[C@@H](C(=O)O[C@H]2C[C@@]3(O)[C@@H](OC(=O)c4ccccc4)[C@@H]4[C@]5(OC(C)=O)CO[C@@H]5C[C@H](O)[C@@]4(C)C(=O)[C@H](OC(C)=O)C(=C2C)C3(C)C)[C@@H](NC(=O)c2ccccc2)c2ccccc2)O1`, the growth is 91.3% in the experiment on T-47D breast; 17% with BT-549 breast; 101% in the experiment on MDA-MB-435 melanoma; 101% in the experiment on SW-620 colon; 13.6% with MCF7 breast; 7.34% (active) in the experiment with HCT-116 colon. Besides, in the experiment with HCC-2998 colon, the growth was -43.9% (active).

With `CCNc1nc(O)c(/C=C2\C=Nc3ncccc32)s1`, the growth in the experiment with T-47D breast was -9.7% (active); with BT-549 breast, -50.4% (active); with MDA-MB-435 melanoma, -0.802% (active); in the experiment on SW-620 colon, 6.52% (active); in the experiment with MCF7 breast it was 3.97% (active); in the experiment on HCT-116 colon, 3.99% (active). For the same molecule, the growth with HCC-2998 colon was 10.2%.

Turning to `COC(=O)CCC/C=C\C[C@H]1C=CC(=O)/C1=C/C[C@@H](O)C/C=C\CC(F)(F)F`, the growth in the experiment on T-47D breast is 2.7% (active); in the experiment with BT-549 breast, -18.3% (active); in the experiment on MDA-MB-435 melanoma, 4.2% (active); in the experiment with SW-620 colon it was -36% (active); in the experiment with MCF7 breast it was 4.67% (active); in the experiment with HCT-116 colon, -61.4% (active). Also, the growth was -68.7% (active) in the experiment on HCC-2998 colon and -31.7% (active) in the experiment on KM12 colon.

As for `C/C(=N\O)[C@@H]1CC[C@]2(CO)CC[C@]3(C)[C@H](CC[C@@H]4[C@@]5(C)CCCNC(C)(C)[C@@H]5CC[C@]43C)[C@@H]12`, the growth was 72.5% in the experiment with T-47D breast; 90.5% in the experiment with BT-549 breast; 79.5% with MDA-MB-435 melanoma; 88.5% in the experiment on SW-620 colon; 50.9% in the experiment on MCF7 breast; 76.5% with HCT-116 colon. Moreover, the growth with HCC-2998 colon is 103%.

For `CNC(C)[C@H]1CCC2C3CC=C4C(=O)[C@@H](NC(=O)C=C(C)C)CC[C@]4(C)C3CC[C@@]21C` (stereo partly specified), the growth is -21% (active) in the experiment on T-47D breast; 35.9% with BT-549 breast; -40.6% (active) in the experiment with MDA-MB-435 melanoma; -52% (active) in the experiment on SW-620 colon; -41.8% (active) in the experiment on MCF7 breast; -30% (active) in the experiment on HCT-116 colon. Besides, the growth with HCC-2998 colon was -6.4% (active).

As to `CC[N+]1(CC)CC[N+]2(CCCC(C)CC2)CC1` (stereo unspecified), the growth in the experiment on T-47D breast was 103%; in the experiment on BT-549 breast, 113%; with MDA-MB-435 melanoma it was 110%; in the experiment with SW-620 colon it was 103%; with MCF7 breast, 96%; in the experiment with HCT-116 colon it was 104%. In addition, the growth in the experiment on HCC-2998 colon is 99.9%.

As to `CCOC(=O)c1cc(C(=O)c2cc(OC)c(OC)c(OC)c2)n2ccccc12`, the growth with T-47D breast was 47.5%; with BT-549 breast, 40%; in the experiment on MDA-MB-435 melanoma, -41.8% (active); in the experiment with SW-620 colon, 29.8%; in the experiment with MCF7 breast, 23.7%; in the experiment on HCT-116 colon it was 18.9%. Besides, in the experiment with HCC-2998 colon, the growth is 39.4%.

As to `COc1ccc2c(c1)c(-c1nc(-c3c[nH]c4ncccc34)cs1)cn2CCCN1CCOCC1`, the growth is 31.7% in the experiment with T-47D breast; 52.2% in the experiment with BT-549 breast; 47% with MDA-MB-435 melanoma; 21.2% with SW-620 colon; 13.3% with MCF7 breast; 25.3% in the experiment with HCT-116 colon. Further, in the experiment on HCC-2998 colon, the growth is 65.5%.

On to `CCCC(CC)(C(=O)Nc1ccc2nc(C)cc(N)c2c1)C(=O)Nc1ccc2nc(C)cc(N)c2c1`, for which the growth in the experiment on T-47D breast was 106%; with BT-549 breast it was 101%; in the experiment with MDA-MB-435 melanoma it was 108%; in the experiment on SW-620 colon, 112%; in the experiment on MCF7 breast, 102%; in the experiment with HCT-116 colon, 85.2%. Besides, the growth in the experiment on HCC-2998 colon was 111%.

With `COc1ccc(C(=O)/C=C/c2ccc(Cl)cc2)cc1S(=O)(=O)Nc1c(N)nc(SC)[nH]c1=O`, the growth was 62.5% with T-47D breast; 60.5% in the experiment on BT-549 breast; 80% with MDA-MB-435 melanoma; 7.52% (active) in the experiment on SW-620 colon; 18.8% in the experiment on MCF7 breast; 11.4% in the experiment on HCT-116 colon. In the experiment on HCC-2998 colon, the growth is 90.8%.

For the molecule `COCCn1cc(-c2csc(-c3c[nH]c4ccc(Br)cc34)n2)c2cccnc21`, the growth in the experiment on T-47D breast is -1.1% (active); with BT-549 breast it was 22.6%; with MDA-MB-435 melanoma it was 29%; in the experiment on SW-620 colon it was 27.9%; in the experiment on MCF7 breast, 12%; in the experiment with HCT-116 colon it was 24.2%. Also, the growth with HCC-2998 colon was 15.3%.

For the molecule `O=C(Cc1ccc(NC(=O)c2cccc(Cl)c2)cc1)NCc1ccccc1`, the growth in the experiment on T-47D breast was 54.2%; in the experiment with BT-549 breast, 61%; with MDA-MB-435 melanoma, -30.1% (active); in the experiment with SW-620 colon it was 25.3%; in the experiment on MCF7 breast, 22.1%; in the experiment with HCT-116 colon, 25.3%. Further, in the experiment on HCC-2998 colon, the growth is 73.3%.
